Data: the supplement of paper PMC3334620
The full ranking holds about 33,000 sequences; the median of “E-score (-0.5 to 0.5)” is about -0.016, and the highest 2% start at about 0.3. The sample as a whole holds a higher share of the highest values than the screen did.

Target: T1, Yer184c (UniProt P39961)
T1 sequence: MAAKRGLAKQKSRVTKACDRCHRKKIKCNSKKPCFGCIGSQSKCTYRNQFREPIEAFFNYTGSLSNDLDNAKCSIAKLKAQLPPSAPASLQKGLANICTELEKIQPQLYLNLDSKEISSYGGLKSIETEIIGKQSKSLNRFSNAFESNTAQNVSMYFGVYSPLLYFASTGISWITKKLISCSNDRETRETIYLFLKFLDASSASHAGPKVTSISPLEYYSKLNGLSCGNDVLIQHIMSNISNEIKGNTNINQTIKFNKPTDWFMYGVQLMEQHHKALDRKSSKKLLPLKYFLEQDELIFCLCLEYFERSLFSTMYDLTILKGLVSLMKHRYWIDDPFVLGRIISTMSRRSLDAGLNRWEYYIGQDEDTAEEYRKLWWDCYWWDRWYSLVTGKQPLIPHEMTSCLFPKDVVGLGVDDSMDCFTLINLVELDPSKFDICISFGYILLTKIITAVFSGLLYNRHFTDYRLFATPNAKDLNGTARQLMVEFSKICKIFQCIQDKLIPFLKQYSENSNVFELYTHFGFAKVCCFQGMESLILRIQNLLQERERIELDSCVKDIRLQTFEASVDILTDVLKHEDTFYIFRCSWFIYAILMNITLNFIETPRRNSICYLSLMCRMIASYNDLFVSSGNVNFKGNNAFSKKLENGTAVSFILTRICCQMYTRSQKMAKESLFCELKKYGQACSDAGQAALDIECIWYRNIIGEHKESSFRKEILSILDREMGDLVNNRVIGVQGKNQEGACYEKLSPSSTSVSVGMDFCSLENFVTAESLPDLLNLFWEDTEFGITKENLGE
Test: PBM E-score (8-mer binding enrichment) (E-score (-0.5 to 0.5)); higher = stronger / more preferred TF binding
Details: protein concentration: 100 nM; construct: GST-full length
Outline: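 Using PURExpress in vitro transcription/translation, GST-tagged yeast transcription factors were made in full-length or DNA-binding-domain form. These were applied at about 100-200 nM to double-stranded universal all-10-mer Agilent arrays, and bound protein was detected with fluorescent anti-GST. Scans were normalised with masliner before the Universal PBM Analysis Suite assigned E-scores to ungapped eight-base words pooled with their reverse complements.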

Row | Sequence | PBM E-score
1 | AAAGGGAG | -0.313
2 | CGAATGCA | 0.0594
3 | CGGATATC | 0.285
4 | CGGCATGC | 0.272
5 | CTCGGATA | 0.305
6 | AGCCCTCC | -0.201
7 | AAGCGCCT | -0.14
8 | AATCCGTA | 0.0372
9 | GCCGCGCA | 0.0353
10 | CACGGCCA | 0.131
11 | TGGGTCAA | -0.147
12 | GCCGAAAA | 0.439
13 | CGCCGGCC | 0.35
14 | CACGTTCC | -0.176
15 | AACTCCGT | 0.222
16 | AGTATATC | 0.155
17 | AATTCCAT | 0.0965
18 | CGGCAAGA | 0.317
19 | TAGACCTA | -0.0542
20 | CCGGATCG | 0.352
21 | ACCATTCA | 0.00717
22 | ACGGATCG | 0.0937
23 | CCCGCGGA | 0.257
24 | TGGCTCAA | -0.0833
25 | AGACCCCG | 0.08

Row | Sequence | PBM E-score
26 | CTGTGGGC | -0.192
27 | AAAATTAA | 0.168
28 | ACGGATCC | 0.288
29 | AGGCGGTA | -0.135
30 | AATCGTAT | 0.039
31 | ATGCCGCA | 0.124
32 | CCGGAGTA | 0.381
33 | ATAACAAT | 0.115
34 | GTCTCGGA | 0.227
35 | CCGAATCC | 0.322
36 | GTTCGCGA | 0.311
37 | TTATACAA | 0.313
38 | CACGCCGA | 0.153
39 | CCGCGGCG | 0.326
40 | CCTGAGTC | -0.0246
41 | ACGAAGAA | 0.258
42 | CGGCGCAA | 0.178
43 | TCTCCCAA | 0.0611
44 | ATTTCTTC | 0.315
45 | AGAAATTA | 0.354
46 | AGGCTGAT | -0.161
47 | AGTATCCC | -0.0953
48 | AGCTCGGC | 0.316
49 | GTTTCGGA | 0.304
50 | CACCCGGG | 0.189

Row | Sequence | PBM E-score
51 | ACCGGACA | 0.122
52 | CAGTGGCC | -0.0943
53 | CCGAACCC | 0.0527
54 | CCCACGAA | -0.0234
55 | CTCTTAGA | 0.0666
56 | CGGCACCC | 0.048
57 | TTATTAAA | 0.233
58 | CATAATAA | 0.0808
59 | GACCGGAA | 0.232
60 | ATGGCCCG | -0.0155
61 | AATTTTAA | 0.252
62 | ACGGGCTG | -0.045
63 | CGGACCGC | 0.104
64 | TCATAGGA | -0.0683
65 | TACGCCGA | 0.237
66 | CCGGGAAA | 0.35
67 | ACAACGTC | -0.0597
68 | GACCAAAA | 0.309
69 | CTGCAACA | 0.152
70 | AATTCCCT | -0.0636
71 | CATGAGGG | -0.212
72 | AGCACCAT | -0.291
73 | ACGGCGCG | 0.232
74 | CGGGGAGC | -0.0385
75 | GGGCAACC | -0.121

Row | Sequence | PBM E-score
76 | AAGCTATC | 0.191
77 | CCCGCGGG | 0.3
78 | GGACTGCC | -0.102
79 | AACAACGG | 0.175
80 | ATCCGCAG | 0.123
81 | GCCGCCGA | 0.264
82 | GACGGATC | 0.115
83 | CAGTTAGA | -0.0352
84 | AGGCATGG | -0.0826
85 | AGGCGGCA | -0.0565
86 | AAATTGAT | 0.159
87 | TAAATCCA | 0.00272
88 | GATAAAAC | 0.305
89 | CGTGCGCC | 0.0367
90 | CCTTCGGA | 0.327
91 | CTTCTGAC | -0.218
92 | CTTCGGCA | 0.333
93 | CGGAGCGC | 0.107
94 | AAATGATT | 0.316
95 | TCCGTAGA | 0.204
96 | ATACACGG | 0.047
97 | ATCCACTG | -0.143
98 | GTTTCAGA | 0.0364
99 | CCGCGGCC | 0.374
100 | CCTGTCAG | -0.101

Row | Sequence | PBM E-score
101 | ATATGGCA | -0.15
102 | AAACCCGC | 0.135
103 | GTACCGAA | 0.227
104 | ACATCCTG | 0.0484
105 | CGGGACGC | -0.0137
106 | AGGCCGAA | 0.302
107 | AACAACGA | 0.112
108 | CCGGAATC | 0.336
109 | GCCGGAGC | 0.238
110 | AAGCCGTA | 0.224
111 | AGTCGGCC | 0.135
112 | AAGCCGAA | 0.389
113 | TCAATGGA | -0.0551
114 | ACCGAATA | 0.173
115 | CCGACTAG | -0.036
116 | ACCGGTAA | 0.217
117 | CGGGAAAG | 0.138
118 | AGGTAGGA | -0.06
119 | CACTGCGA | -0.0568
120 | AGATTCCC | -0.0681
121 | CCGAGAAA | 0.351
122 | AATCCGAA | 0.0989
123 | AGAGCTTA | 0.0135
124 | CACTCCGA | 0.0993
125 | AACGATGT | 0.13

Row | Sequence | PBM E-score
126 | CCTCAACA | 0.126
127 | CGTTGTTC | -0.00041
128 | ACGGCAAG | 0.0759
129 | GTTCGGGA | 0.226
130 | ATGCCGGA | 0.36
131 | ATCACGGA | 0.307
132 | CCGGACTC | 0.341
133 | AAGCCGGC | 0.374
134 | GCAAGAAA | 0.161
135 | CCCGCTCA | -0.141
136 | AGTGCCGA | 0.333
137 | AGTCCGAG | 0.268
138 | CCGCCGTC | -0.00239
139 | ACCCTAAC | -0.0425
140 | AACAAGAA | 0.257
141 | CGGGAATA | 0.3
142 | TAAACGGA | 0.311
143 | TGGCTTAA | 0.175
144 | GGCCTCCA | -0.0306
145 | GGGCCTTA | -0.209
146 | GACTGCCC | -0.309
147 | ACAGCCGC | -0.0252
148 | GCATCCGA | 0.176
149 | CTCGGCCA | 0.204
150 | ACTTGCCA | -0.078

Row | Sequence | PBM E-score
151 | GATTCCGA | 0.33
152 | CGGCACCG | 0.346
153 | CTATTGCC | -0.131
154 | GTCCCCGA | -0.142
155 | ATTTGTGA | 0.0908
156 | GTGCAGAA | 0.0359
157 | CTTGTTTC | 0.0564
158 | CCGAACCA | 0.154
159 | AAGCCGCA | 0.161
160 | CTATGATA | 0.162
161 | AAGGACAA | 0.0335
162 | ACGTTCCG | 0.0307
163 | AACGCCGA | 0.415
164 | AATATATT | 0.38
165 | GTTCCAAA | 0.158
166 | ATCGGACA | 0.303
167 | CCGCGGGA | 0.324
168 | ATTGCGTC | -0.0563
169 | GTTCTGGA | 0.0262
170 | ACCGAAAT | 0.218
171 | GCTGAACC | 0.0738
172 | AATCCGAT | 0.275
